# Measured values as given in PubChem BioAssay (NCATS).
# Records with an inconclusive call do not appear. A call without a number means that no potency is given here. Unmarked numbers belong to inactive results. Calls of active or inactive are those of the source. The call rests on the fitted dose curve; in most records, active means well fitted curve in the direction sought with a large enough effect; inconclusive means small, poorly fitted or top-dose-only effect, or another doubt; inactive means no such curve, though single readings can be large; an effect the other way counts as inactive or inconclusive. *1 amine or outer side, *2 acyl side, *3 side chain or, on linkers, in order; H or OH if unused. Where a SMILES comes first, the peptide text is derived from it. [ ]: non-standard residue; d: D form. The star is where a group is joined. ξ: configuration not given here. X9 = CCC(C)(N*)C(=O)C1CC[C@@H](C(=O)N[C@@H](Cc2ccccc2)C(=O)NCC(=O)O)N1; X8 = O=C([C@@H]1CC(O)CN1[*:1])[*:2]; aIle = CC[C@@H](C)[C@H](N)C(=O)O; Thr(3ξ) = CC(O)[C@H](N)C(=O)O; ξIva = CCC(C)(N)C(=O)O; Aib = CC(C)(N)C(=O)O
# Assays:
# [1] = P-glycoprotein substrates identified in KB-8-5-11 adenocarcinoma cell line, qHTS therapeutic library screen (AID 1346987); further: nearly all actives have a fitted effect of over 65% in size; on activity change, negative = cytotoxicity: series mostly up to about 44 µM
# Method in brief: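 Human cervical adenocarcinoma KB-8-5-11 cells, selected in colchicine to over-express P-gp and assayed without it, were exposed for 72 h to titrated compounds. An ATP-based luminescent viability signal gave AC50.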
# [2] = P-glycoprotein substrates identified in KB-3-1 adenocarcinoma cell line, qHTS therapeutic library screen (AID 1346986); further: nearly all actives have a fitted effect of over 60% in size
# Method in brief: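 Viability by CellTiter-Glo after 72 h compound exposure at 37 degree C, 5% CO2. Cytotoxic call: curve class -1.1 to -2.4, maximum response >50%, AC50 < 10 uM, compared across KB-3-1 and P-gp-overexpressing KB-8-5-11.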
# [3] = test system: Zika virus NS2B-NS3 protease (unlinked complex); test: Primary screen GU Rhodamine qHTS for Zika virus inhibitors: Unlinked NS2B-NS3 protease assay (AID 1347159); further: nearly all actives have a fitted effect of over 60% in size; further: potency means the concentration at half of the fitted maximal effect
# Method in brief: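 Buffer 10 mM Tris-HCl pH 8.0, 0.01% Tween 20. Unlinked protease 25 nM; compound preincubation 15 min, RT, protected from light. Substrate Rhod110, 1.5 microM; ~15% conversion in 15 min.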
# [4] = test system: Zika virus NS2B-NS3 protease (linked construct); test: Primary screen NINDS Rhodamine qHTS for Zika virus inhibitors (AID 1347160); further: nearly all actives have a fitted effect of over 55% in size; further: potency means the concentration at half of the fitted maximal effect
# Method in brief: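 Aprotinin served as in-plate control. Conditions: 25 nM linked NS2B-NS3, pH 8.0 Tris buffer, titrated compounds, 15 min preincubation and 15 min reaction with 1.5 microM Rhod110 substrate at room temperature.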
# Furin (Homo sapiens) = Furin (Homo sapiens) (UniProt P09958); test: Furin counterscreen qHTS for Zika virus inhibitors (AID 1347149);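 further: purified recombinant full-length human furin enzyme at 5 nM; fluorescence gain from furin cutting a BOC-RVRR-AMC peptide substrate over 15 min; top concentration of the series differs between compounds; nearly all actives have a fitted effect of over 70% in size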
# Method in brief: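 Counterscreen measures cleavage of 2 microM BOC-RVRR-AMC, below its ~15 microM Km, by 5 nM full-length human furin at pH 7.0 after a 15-min compound preincubation. Inhibition derives from the 15-min fluorescence increase at 37C.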
# [5] = Confirmatory screen NINDS Rhodamine qHTS for Zika virus inhibitors (AID 1347161); further: potency means the concentration at half of the fitted maximal effect; nearly all actives have a fitted effect of over 60% in size
# Method in brief: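 Single-chain NS2B-NS3 protease, 25 nM, pH 8.0; compounds preincubated 15 min. Activity: Rhodamine110 release from 1.5 microM substrate over 15 min, room temperature, data fitted to 4-parameter Hill.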
# [6] = test system: Zika virus NS2B-NS3 protease (linked); test: 384 well plate NINDS AMC confirmatory qHTS for Zika virus inhibitors (AID 1347163); further: potency means the concentration at half of the fitted maximal effect; nearly all actives have a fitted effect of over 50% in size
# Method in brief: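 Enzyme (5, 30 or 60 nM final) first met test compounds for ~15 min. The AMC-tagged peptide Ac-VKTGKR-AMC followed at 30 microM. Fluorescence was then recorded at 25 min and scaled against no-enzyme and no-inhibitor wells.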
# [7] = test system: Zika virus NS2B-NS3 protease (linked construct); test: 384 well plate NINDS Rhodamine confirmatory qHTS for Zika virus inhibitors (AID 1347164);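 further: fluorescence from protease cleavage of Ac-LKRR-rhodamine 110 substrate; potency means the concentration at half of the fitted maximal effect; nearly all actives have a fitted effect of over 65% in size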
# Method in brief: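 Enzyme (final 5/30/60 nM) + cpd (DMSO), ~15 min; add Ac-LKRR-Rd 10 microM final; 25 min RT, dark; FI ex 485/em 538; normalized to no-enzyme, no-inhibitor ctrls; aprotinin intraplate ctrl.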
# [8] = test system: Zika virus NS2B-NS3 protease (linked construct); test: Confirmatory screen NINDS AMC qHTS for Zika virus inhibitors (AID 1347152); further: potency means the concentration at half of the fitted maximal effect; nearly all actives have a fitted effect of over 70% in size
# Method in brief: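 Enzyme (1 nM, linked construct) was preincubated with compound for 15 minutes at room temperature in 10 mM Tris-HCl pH 8.0 with 0.01% Tween 20. Bz-Nle-Lys-Arg-Arg-AMC was then added to 10 microM, and AMC fluorescence was recorded immediately and after 15 minutes.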
# Furin (Homo sapiens), sequence (P09958 whole entry, looked up): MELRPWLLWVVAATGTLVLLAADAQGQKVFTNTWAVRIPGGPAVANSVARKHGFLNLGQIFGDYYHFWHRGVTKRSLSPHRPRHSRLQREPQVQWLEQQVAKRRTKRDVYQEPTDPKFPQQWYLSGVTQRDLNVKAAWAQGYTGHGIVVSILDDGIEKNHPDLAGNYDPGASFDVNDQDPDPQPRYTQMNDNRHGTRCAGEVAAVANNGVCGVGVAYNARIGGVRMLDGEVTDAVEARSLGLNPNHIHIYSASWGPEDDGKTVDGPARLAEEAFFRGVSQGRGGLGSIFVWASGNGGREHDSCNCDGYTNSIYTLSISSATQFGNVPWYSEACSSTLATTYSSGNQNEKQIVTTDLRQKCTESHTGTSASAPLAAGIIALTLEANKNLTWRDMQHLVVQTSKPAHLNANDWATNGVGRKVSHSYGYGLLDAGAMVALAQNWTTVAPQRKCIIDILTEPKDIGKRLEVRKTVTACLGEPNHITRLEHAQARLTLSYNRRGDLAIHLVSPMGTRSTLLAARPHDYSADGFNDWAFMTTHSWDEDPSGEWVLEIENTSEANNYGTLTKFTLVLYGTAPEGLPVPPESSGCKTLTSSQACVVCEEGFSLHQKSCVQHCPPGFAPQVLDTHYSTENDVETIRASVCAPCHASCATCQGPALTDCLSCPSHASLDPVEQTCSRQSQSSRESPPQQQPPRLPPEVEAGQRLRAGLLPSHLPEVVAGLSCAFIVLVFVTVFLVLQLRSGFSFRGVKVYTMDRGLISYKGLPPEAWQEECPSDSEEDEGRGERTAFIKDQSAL
compound,measurement,setting,value
CC[C@@H](C)[C@H](NC(=O)C(C)(C)NC(=O)[C@H](CCC(N)=O)NC(=O)C(C)(CC)NC(=O)[C@H](Cc1c[nH]c2ccccc12)NC(C)=O)C(=O)N[C@H](C(=O)NC(C)(C)C(=O)N[C@@H](CC(C)C)C(=O)NC(C)(C)C(=O)N1CCC[C@H]1C(=O)N[C@@H](CCC(N)=O)C(=O)NC(C)(C)C(=O)N1CC(O)C[C@H]1C(=O)NC(C)(CC)C(=O)C1CC[C@@H](C(=O)N[C@@H](Cc2ccccc2)C(=O)NCC(=O)O)N1)C(C)O (stereo partly specified) (Ac-W[ξIva]Q[Aib][aIle][Thr(3ξ)][Aib]L[Aib]PQ[Aib][X8]-X9),"activity change, negative = cytotoxicity",[1],-19% [at 5.11 µM]
C=C1CCC2(C(=O)OC3OC(CO)C(O)C(O)C3O)CCC3(C)C(=CCC4C5(C)CCC(OC6OC(CO)C(OC7OC(C)C(O)C(O)C7O)C(OC7OCC(O)C(O)C7O)C6O)C(C)(C)C5CCC43C)C2C1 (stereo unspecified),outcome,[1],inactive [at 9.29 µM]
Nc1ncnc2c1c(COc1cccc(Cl)c1)nn2C1CCOCC1,Potency,[2],inactive
same,Potency,[3],inactive
same,Potency,[4],inactive
OC[C@H]1O[C@@H](OCc2ccccc2)[C@H](O)[C@@H](O)[C@@H]1O,Potency,[1],inactive
COc1ccc(/C=C/C(N)=O)cc1OC,Potency,[2],inactive
same,Potency,[3],inactive
same,Potency,[4],inactive
O=C(OC[C@H]1O[C@@H](Oc2ccccc2CO)[C@H](O)[C@@H](O)[C@@H]1O)c1ccccc1,Potency,[1],inactive
C[C@@H]1CC[C@]2(C(=O)O[C@@H]3O[C@H](CO[C@@H]4O[C@H](CO)[C@@H](O)[C@H](O)[C@H]4O)[C@@H](O)[C@H](O)[C@H]3O)CC[C@]3(C)C(=CCC4[C@@]5(C)CC[C@H](O)[C@](C)(C(=O)O)C5CC[C@]43C)[C@@H]2[C@]1(C)O (stereo partly specified),outcome,[1],inactive [at 9.29 µM]
C/C=C/C=C/C(O)=C1/C(=O)[C@]2(C)C(=O)[C@@](C)(O)[C@H]1[C@H]([C@@]1(C)OC(=O)C(C)=C1O)[C@H]2C(=O)CC/C=C/C,Potency,[2],inactive
same,Potency,[4],inactive
O=C(OC[C@H]1O[C@@H](Oc2ccccc2COC(=O)C2(O)C=CCCC2O)[C@H](O)[C@@H](O)[C@@H]1O)c1ccccc1 (stereo partly specified),Potency,[1],inactive
C=C1C(O)C(O)C2(CC3C(C)=CCC4C(C)(C(=O)O)CCCC34C)OC2C1O (stereo unspecified),Potency,[1],inactive
CC(C)c1cc2c(c(O)c1O)[C@@]13CCCC(C)(C)C1[C@@H](O)[C@@H]2OC3=O (stereo partly specified),Potency,[1],inactive
O=C(/C=C/c1ccc(O)c(O)c1)O[C@H]1[C@H](OC2CCCCC2O)O[C@H](CO)[C@@H](O)[C@@H]1O (stereo partly specified),Potency,[1],inactive
C[C@@H]1CC[C@]2(C(=O)O)CC[C@]3(C)C(=CCC4[C@@]5(C)C[C@@H](O)[C@@H](O)C(C)(C)C5CC[C@]43C)C2[C@]1(C)O (stereo partly specified),Potency,[1],inactive
C[C@H]1[C@H](C)CC[C@]2(C(=O)O)CC[C@]3(C)C(=CCC4[C@@]5(C)C[C@@H](O)[C@H](O)C(C)(C)C5CC[C@]43C)[C@H]12 (stereo partly specified),Potency,[1],inactive
CC(CCO)CCC1C2(C)CCCC(C)(C)C2CC[C@@]1(C)O (stereo partly specified),Potency,[1],inactive
CC1CC2OCC3(O)CCC(O)C(C14CC(c1ccoc1)OC4=O)C23CO (stereo unspecified),Potency,[1],inactive
C=CC1(C)C=C2CC[C@H]3[C@@](C)(C(=O)O)CCC[C@]3(C)C2CC1 (stereo partly specified),Potency,[1],inactive
same,Potency,Furin (Homo sapiens),inactive
same,Potency,[3],7.94 µM (active)
same,Potency,[4],3.55 µM (active)
same,Potency,[5],9.67 µM (active)
same,Potency,[6],70.8 µM (active)
same,Potency,[7],20 µM (active)
C=C1C2CCC3C(CCC4[C@@]3(C)CCC[C@@]4(C)C(=O)O)(C2)[C@@H]1OC(=O)/C(C)=C\C (stereo partly specified),Potency,[1],inactive
same,Potency,Furin (Homo sapiens),inactive
same,Potency,[8],21.5 µM (active)
same,Potency,[3],6.31 µM (active)
same,Potency,[4],10 µM (active)
same,Potency,[5],6.07 µM (active)
same,Potency,[6],39.8 µM (active)
same,Potency,[7],8.91 µM (active)
